# Results filed as inconclusive are left out. Activity calls are given as the source filed them. Unless noted, calls come from the whole dose curve; as a rule, active = well fitted curve in the direction sought with a large enough effect; inconclusive = small, poorly fitted or top-dose-only effect, or another doubt; inactive = no such curve, though single readings can be large; an effect the other way counts as inactive or inconclusive.
# Assays:
# [1] = Quantitative High-Throughput drug screen in 47 multiple myeloma cell lines against the NCATS MIPE library collection: KMS28BM_JCRB cell viability assay (AID 1919874); note: nearly all actives have a fitted effect of over 35% in size; note: potency is the fitted concentration of half-maximal effect
# Outline: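 500 cells/well; MIPE 4.0 drugs pin-transferred; 48 h, 37C, 5% CO2. CellTiter-Glo, 5 min RT, luminescence. Controls: DMSO 100%, media 0%.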
# [2] = qHTS drug screen for cell cycle checkpoint inhibitors in PARPi-resistant BRCA-mutant ovarian cancer cell lines. (AID 1963452; calls by dose curve); details: PEO1/OlaR viability, CellTiter-Glo luminescence, 96 h, stronger effect = lower value
# Outline: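 PEO1, PEO4 and PEO1/OlaR ovarian cancer cells, 600 per well, exposed 96 h at 37C to a dilution series. Viability read by CellTiter-Glo luminescence, normalized to DMSO and empty wells; activity summarized as Z-AUC.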
# [3] = qHTS for identification of novel therapeutic agents for treatment of microphthalmiaassociated transcription factor (MiT) renal cell carcinoma (RCC) (AID 1963991; calls by dose curve; note: potency is the fitted concentration of half-maximal effect); details: CellTiter-Glo, 48 h; for z-score: stronger effect = lower value
# Outline: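 Curves over 11 concentrations were fitted to CellTiter-Glo luminescence, scaled between empty wells (0%) and DMSO (100%) viability. Cells were UOK109, UOK124 and UOK145 TFE3-fusion RCC lines at 500/well, exposed 48 hours at 37 C.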
# [4] = qHTS profiling for inhibitors of Plasmodium falciparum proliferation (AID 504749); note: potency is the fitted concentration of half-maximal effect;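 for activity, negative = inhibition: 0% = DMSO vehicle and full inhibition = artemisinin control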; for all read-outs here: nearly all actives have a fitted effect of over 60% in size; details: P. falciparum in erythrocytes, SYBR Green DNA, 72 h; for activity, negative = inhibition: at 28.7 µM (top of the series)
# Outline: (§1)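 SYBR Green fluorescence (ex 485 nm, em 535 nm) reports parasite DNA after 72 h compound exposure of infected red cells at 0.3% parasitemia, 2.5% hematocrit; signal normalized to 0.29 uM artemisinin and vehicle wells.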
# 3D7 = assay: as above; details: P. falciparum in erythrocytes, SYBR Green DNA, 72 h; series mostly up to 28.7 µM
# Outline: as §1
# 7G8 = assay: as above; details: P. falciparum in erythrocytes, SYBR Green DNA, 72 h; series mostly up to 28.7 µM
# Outline: as §1
# AA1029 = assay: as above; details: P. falciparum in erythrocytes, SYBR Green DNA, 72 h; series mostly up to 28.7 µM
# Outline: as §1
# AS120 = assay: as above; details: P. falciparum in erythrocytes, SYBR Green DNA, 72 h; series mostly up to 28.7 µM
# Outline: as §1
# ATS189 = assay: as above; details: P. falciparum in erythrocytes, SYBR Green DNA, 72 h; series mostly up to 28.7 µM
# Outline: as §1
# ATS95 = assay: as above; details: P. falciparum in erythrocytes, SYBR Green DNA, 72 h; series mostly up to 28.7 µM
# Outline: as §1
# C2A = assay: as above; details: P. falciparum in erythrocytes, SYBR Green DNA, 72 h; series mostly up to 28.7 µM
# Outline: as §1
# [5] = target: Cytochrome P450 2D6 (Homo sapiens) (UniProt P10635); assay: qHTS for inhibitors of CYP2D6 against the NCATS DSHEA and TCM libraries (AID 1919972); details: CYP2D6 enzymatic inhibition, luminescence qHTS; note: potency is the fitted concentration of half-maximal effect
# Outline: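 qHTS, concentration–response format with most substances from 19.5 nM. CYP2D6 + pro-luciferin substrate, 15 min with compound, then 1x NADPH regen, 30–45 min RT dark. Glo detection 30 min, luminescence. Quinidine control.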
# [6] = target: Cytochrome P450 2C19 (Homo sapiens) (UniProt P33261); assay: qHTS for inhibitors of CYP2C19 against the NCATS DSHEA and TCM libraries (AID 1919974); details: CYP2C19 enzyme inhibition, luminescence qHTS;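 note: luminescence from luciferin released by CYP2C19 oxidation of a pro-luciferin substrate; potency is the fitted concentration of half-maximal effect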
# Outline: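 Isoform-specific enzyme and substrate levels; enzyme-free wells as background. Reaction: 1x NADPH regenerating system, 30-45 min, room temperature, shielded from light; luminescent detection reagent added, 30 min.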
# [7] = KB-3-1 P-gp reporter qHTS against the NCATS DSHEA and TCM libraries (AID 1919975); note: 0% is about no effect
# Outline: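 CellTiter-Glo luminescence viability readout; KB-3-1 parental cells, 500/well, attached ~4 h, then compound for ~72 h, 37C, 5% CO2. Bortezomib intraplate control.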
# [8] = target: Cytochrome P450 1A2 (Homo sapiens) (UniProt P05177); assay: qHTS for inhibitors of CYPIA2 against the NCATS DSHEA and TCM libraries (AID 1919976); details: recombinant CYP1A2 enzyme activity, luminescence; note: potency is the fitted concentration of half-maximal effect
# Outline: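 Furafylline served as the plate control. Compounds met CYP1A2 and pro-luciferin substrate 15 min before NADPH regeneration solution (1x) was added; after 30-45 min at RT, P450-Glo reagent was added for 30 min and luminescence was measured.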
# [9] = KB-8-5-11 P-gp reporter qHTS against the NCATS DSHEA and TCM libraries (AID 1919977); note: 0% is about no effect
# Outline: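 CellTiter-Glo luminescence after ~72 h exposure at 37C gave viability of KB-8-5-11 cells, the P-gp-overexpressing subline. Substances were titrated; colchicine was omitted from assay medium.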
# [10] = qHTS Counterscreen for compound interference against the NCATS DSHEA and TCM libraries (AID 1919978); details: firefly luciferase detection reagent interference, luminescence;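 note: compounds preincubated with 1 µM D-luciferin or buffer before detection reagent; % of control where 0% means no effect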
# Outline: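 Luminescence counterscreen for detection-kit interference: compounds at 19.5 nM–39.8 uM final, 15 min RT with 1 uM D-luciferin or buffer only; detection reagent added, 30 min RT, then read.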
# [11] = Dual reporter qHTS for agonist of Pregnane X Receptor (hPXR) against the NCATS DSHEA and TCM libraries: Fluorescence readout (AID 1920058); note: 0% is about no effect
# Outline: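 In this qHTS counter-read, reporter-bearing HepG2 cells in charcoal-stripped serum received substances for approximately 24 h before viability was assessed fluorometrically with CellTiter-Fluor.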
# [12] = target: Nuclear receptor subfamily 1 group I member 2 (Homo sapiens) (UniProt O75469); assay: Dual reporter qHTS for antagonist of Pregnane X Receptor (hPXR) against the NCATS DSHEA and TCM libraries: Luminescence Readout (AID 1920060);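 note: HepG2 cells carrying hPXR luciferase reporter stimulated with rifampicin at 2 µM; 0% is about no effect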
# Outline: (§2)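 In antagonist mode, 2 uM rifampicin was added to hPXR-Luc HepG2 cells alongside test substances, incubated 24 h at 37 C; luminescence gave reporter activity, and CellTiter-Fluor fluorescence (405/540 nm) gave viability.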
# [13] = Dual reporter qHTS for antagonist of Pregnane X Receptor (hPXR) against the NCATS DSHEA and TCM libraries: Fluorescence Readout (AID 1920061); note: 0% is about no effect
# Outline: as §2
# [14] = measured here: PEO1 parental Z-AUC
# [15] = TFE3-RCC UOK109 viability, measured here: UOK109 Z-AUC
# [16] = TFE3-RCC viability, measured here: UOK124 Z-AUC
# [17] = TFE3-RCC viability, measured here: UOK145 Z-AUC
# Cytochrome P450 2C19 (Homo sapiens), sequence (P33261 whole entry, looked up, canonical isoform): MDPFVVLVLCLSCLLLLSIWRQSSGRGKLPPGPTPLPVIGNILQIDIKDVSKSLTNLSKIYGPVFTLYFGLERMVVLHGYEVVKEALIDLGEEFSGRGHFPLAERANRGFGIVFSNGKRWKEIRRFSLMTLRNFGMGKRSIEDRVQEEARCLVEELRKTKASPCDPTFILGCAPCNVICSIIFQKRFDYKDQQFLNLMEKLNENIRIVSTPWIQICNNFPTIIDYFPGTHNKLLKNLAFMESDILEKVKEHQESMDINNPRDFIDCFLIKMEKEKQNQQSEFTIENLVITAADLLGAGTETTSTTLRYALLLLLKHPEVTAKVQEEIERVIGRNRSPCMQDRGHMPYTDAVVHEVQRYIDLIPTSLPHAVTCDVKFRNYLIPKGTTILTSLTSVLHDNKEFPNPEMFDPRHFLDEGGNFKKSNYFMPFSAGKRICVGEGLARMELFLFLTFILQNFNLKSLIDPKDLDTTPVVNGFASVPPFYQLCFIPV
# Nuclear receptor subfamily 1 group I member 2 (Homo sapiens), sequence (O75469 whole entry, looked up): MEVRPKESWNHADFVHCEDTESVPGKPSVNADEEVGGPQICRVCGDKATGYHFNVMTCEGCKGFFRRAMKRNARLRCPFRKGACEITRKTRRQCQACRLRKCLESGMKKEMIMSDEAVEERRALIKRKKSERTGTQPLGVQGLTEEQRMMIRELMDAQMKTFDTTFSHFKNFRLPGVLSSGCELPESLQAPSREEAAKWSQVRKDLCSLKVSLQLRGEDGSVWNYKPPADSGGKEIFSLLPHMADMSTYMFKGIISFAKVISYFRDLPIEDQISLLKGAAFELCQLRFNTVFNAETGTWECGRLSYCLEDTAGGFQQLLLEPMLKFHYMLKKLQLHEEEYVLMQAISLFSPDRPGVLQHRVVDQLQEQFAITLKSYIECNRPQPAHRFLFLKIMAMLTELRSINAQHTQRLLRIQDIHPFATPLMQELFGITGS
# Cytochrome P450 2D6 (Homo sapiens), sequence (P10635 whole entry, looked up): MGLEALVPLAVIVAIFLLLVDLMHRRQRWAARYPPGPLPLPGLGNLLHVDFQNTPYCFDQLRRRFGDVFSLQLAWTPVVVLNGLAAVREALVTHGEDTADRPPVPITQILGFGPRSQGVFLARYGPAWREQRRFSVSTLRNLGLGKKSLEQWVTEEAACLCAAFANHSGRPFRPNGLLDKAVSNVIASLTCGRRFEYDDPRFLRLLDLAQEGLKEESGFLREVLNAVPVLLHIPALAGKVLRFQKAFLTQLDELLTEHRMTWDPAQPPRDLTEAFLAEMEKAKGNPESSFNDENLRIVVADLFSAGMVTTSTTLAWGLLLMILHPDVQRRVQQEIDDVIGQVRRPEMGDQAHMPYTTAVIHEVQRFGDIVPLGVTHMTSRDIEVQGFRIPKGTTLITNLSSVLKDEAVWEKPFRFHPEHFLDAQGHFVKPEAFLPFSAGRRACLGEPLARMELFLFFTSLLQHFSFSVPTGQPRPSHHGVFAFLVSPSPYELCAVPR
# Cytochrome P450 1A2 (Homo sapiens), sequence (P05177 whole entry, looked up): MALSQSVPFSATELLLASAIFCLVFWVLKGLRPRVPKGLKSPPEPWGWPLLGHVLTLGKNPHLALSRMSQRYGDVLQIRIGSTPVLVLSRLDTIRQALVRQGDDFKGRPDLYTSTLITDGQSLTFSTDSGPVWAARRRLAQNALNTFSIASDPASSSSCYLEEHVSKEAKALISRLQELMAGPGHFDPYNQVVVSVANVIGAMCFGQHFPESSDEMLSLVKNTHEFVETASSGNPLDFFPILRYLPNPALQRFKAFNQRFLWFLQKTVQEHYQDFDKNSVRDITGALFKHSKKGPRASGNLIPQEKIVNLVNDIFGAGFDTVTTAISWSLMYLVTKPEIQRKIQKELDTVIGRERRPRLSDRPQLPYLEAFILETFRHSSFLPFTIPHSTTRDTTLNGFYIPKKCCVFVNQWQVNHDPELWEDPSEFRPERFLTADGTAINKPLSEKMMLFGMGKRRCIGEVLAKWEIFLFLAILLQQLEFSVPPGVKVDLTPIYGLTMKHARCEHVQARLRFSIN
compound,measurement,setting,value
Cn1cc(C2=C(c3cn(C4CCN(Cc5ccccn5)CC4)c4ccccc34)C(=O)NC2=O)c2ccccc21,Potency,[1],inactive
same,Z-AUC,[2],-0.351 (inactive)
same,Z-AUC,[2]; [14],0.347
same,Z-AUC,[2]; measured here: PEO4 Z-AUC,0.154
COc1ccc2c(c1OC)CN1CCc3cc4c(cc3C1C2)OCO4 (stereo not given),Potency,[1],inactive
same,z-score,[3]; [15],0.633
same,z-score,[3]; [16],0.605
same,z-score,[3]; [17],0.614
COC[C@@H](NC(C)=O)C(=O)NCc1ccccc1,Potency,[1],inactive
same,Z-AUC,[2],-0.757 (inactive)
same,Z-AUC,[2]; [14],0.116
same,Z-AUC,[2]; measured here: PEO4 Z-AUC,-0.684
same,z-score,[3]; [15],-0.0332
same,z-score,[3]; [16],0.828
same,z-score,[3]; [17],0.367
COC[C@H]1OC(=O)c2coc3c2[C@@]1(C)C1=C(C3=O)C2CCC(=O)[C@@]2(C)C[C@H]1OC(C)=O (stereo not given in full),Z-AUC,[2],0.865 (inactive)
same,Z-AUC,[2]; [14],0.666
same,Z-AUC,[2]; measured here: PEO4 Z-AUC,0.563
Fc1ccc(C(OCCN2CCN(CCCc3ccccc3)CC2)c2ccc(F)cc2)cc1,Potency,[1],13.2 µM (active)
same,Z-AUC,[2],0.198 (inactive)
same,Z-AUC,[2]; [14],-0.0312
same,Z-AUC,[2]; measured here: PEO4 Z-AUC,-0.0118
same,Potency,[4]; parasite line A,8.91 µM (active)
same,Potency,[4]; parasite line B,11.2 µM (active)
same,Potency,3D7,8.91 µM (active)
same,Potency,7G8,3.55 µM (active)
same,Potency,AA1029,7.08 µM (active)
same,Potency,AS120,4.47 µM (active)
same,Potency,ATS189,8.91 µM (active)
same,Potency,ATS95,7.94 µM (active)
same,Potency,C2A,11.2 µM (active)
C=C1C[C@@H]2[C@H](CC[C@]3(C)C(=O)CC[C@@H]23)[C@@]2(C)C=CC(=O)C=C12,Z-AUC,[2],1.28 (inactive)
same,Z-AUC,[2]; [14],0.968
same,Z-AUC,[2]; measured here: PEO4 Z-AUC,1.01
N[C@@H](Cc1ccc(N(CCCl)CCCl)cc1)C(=O)O,Potency,[1],23.5 µM (active)
same,Z-AUC,[2],-0.14 (inactive)
same,Z-AUC,[2]; [14],-0.257
same,Z-AUC,[2]; measured here: PEO4 Z-AUC,-0.0487
same,Potency,7G8,11.2 µM (active)
O=C(O)C(=O)c1cn(Cc2ccccc2)c2ccc(-c3ccc(OC(F)(F)F)cc3)cc12,Potency,[1],inactive
same,Z-AUC,[2],-0.0319 (inactive)
same,Z-AUC,[2]; [14],0.702
same,Z-AUC,[2]; measured here: PEO4 Z-AUC,0.863
C[C@@H]1[C@@H](CC(C[C@H]2O[C@@H]3O[C@]4(C)CC[C@@H]5[C@H](C)CC[C@@H]([C@H]2C)[C@@]35OO4)C[S+](=O)([O-])c2ccc(COC(=O)N(C)C)cc2)O[C@@H]2O[C@]3(C)CC[C@H]4[C@H](C)CC[C@@H]1[C@@]24OO3 (stereo not given in full),Potency,[1],0.264 µM (active)
Cc1cc(SCc2sc(-c3ccc(C(F)(F)F)c(F)c3)nc2C)ccc1OCC(=O)O,Z-AUC,[2],-0.925 (inactive)
same,Z-AUC,[2]; [14],-0.906
same,Z-AUC,[2]; measured here: PEO4 Z-AUC,-0.303
C#CCN(C)[C@H](C)Cc1ccccc1,Z-AUC,[2],0.853 (inactive)
same,Z-AUC,[2]; [14],0.381
same,Z-AUC,[2]; measured here: PEO4 Z-AUC,0.551
same,z-score,[3]; [15],0.064
same,z-score,[3]; [16],-0.193
same,z-score,[3]; [17],0.147
C[C@@H]1O[C@@H](O[C@H]2C[C@@H](O)[C@]3(CO)[C@H]4[C@H](O)C[C@]5(C)[C@@H](C6=CC(=O)OC6)CC[C@]5(O)[C@@H]4CC[C@]3(O)C2)[C@H](O)[C@H](O)[C@H]1O,Potency,[1],0.0209 µM (active)
same,Z-AUC,[2],-1.08 (inactive)
same,Z-AUC,[2]; [14],-2.2
same,Z-AUC,[2]; measured here: PEO4 Z-AUC,-1.63
same,Potency,[3]; TFE3-RCC UOK109 viability,0.0166 µM (active)
same,z-score,[3]; [15],-3.9
same,z-score,[3]; [16],-2.36
same,z-score,[3]; [17],-3.38
CC(C)=CCOc1c2occc2cc2ccc(=O)oc12,Potency,[5],1.78 µM (active)
same,Potency,[6],12.6 µM (active)
same,outcome,[7],inactive
same,Potency,[8],1.26 µM (active)
same,outcome,[9],inactive
same,max response,[10],2.08% (inactive)
same,outcome,[11],inactive
same,outcome,[12],inactive
same,outcome,[13],inactive
O=C1CC[C@@]2(O)[C@H]3Cc4ccc(O)c5c4[C@@]2(CCN3CC2CC2)[C@H]1O5,Potency,[1],inactive
same,Z-AUC,[2],-0.771 (inactive)
same,Z-AUC,[2]; [14],-0.291
same,Z-AUC,[2]; measured here: PEO4 Z-AUC,-0.633
same,z-score,[3]; [15],0.814
same,z-score,[3]; [16],0.454
same,z-score,[3]; [17],1.09
CC1=C2C[C@@H]3[C@@H](CC=C4C[C@@H](O)CC[C@@]43C)[C@@H]2CC[C@]12O[C@H]1C[C@H](C)CN[C@H]1[C@H]2C,Potency,[1],inactive
same,z-score,[3]; [15],0.302
same,z-score,[3]; [16],-0.274
same,z-score,[3]; [17],0.235
Cc1cccc(C)c1NC(=O)CN1CCCC1=O,Potency,[1],inactive
same,Z-AUC,[2],0.64 (inactive)
same,Z-AUC,[2]; [14],0.59
same,Z-AUC,[2]; measured here: PEO4 Z-AUC,1.08
same,z-score,[3]; [15],1.77
same,z-score,[3]; [16],0.0528
same,z-score,[3]; [17],0.844
CC(O)(CS(=O)(=O)c1ccc(F)cc1)C(=O)Nc1ccc(C#N)c(C(F)(F)F)c1 (stereo not given),Potency,[1],inactive
O=c1c(O)c(-c2ccc(O)c(O)c2)oc2cc(O)cc(O)c12,outcome,[9],inactive
CCCC(C)(COC(N)=O)COC(=O)NC(C)C (stereo not given),z-score,[3]; [15],-0.172
same,z-score,[3]; [16],0.563
same,z-score,[3]; [17],0.256
CN(C)CCc1ccc(O)cc1,z-score,[3]; [15],2.07
same,z-score,[3]; [16],0.378
same,z-score,[3]; [17],0.923
NCCc1cc(O)c(O)cc1O,"activity, negative = inhibition",[4]; parasite line A,7.16% (inactive)
same,"activity, negative = inhibition",[4]; parasite line B,11.4% (inactive)
same,Potency,3D7,inactive
same,Potency,7G8,inactive
same,Potency,AA1029,inactive
same,Potency,AS120,inactive
same,Potency,ATS189,inactive
same,Potency,ATS95,inactive
same,Potency,C2A,inactive

# From PubChem BioAssay (NCATS)
